# Results published in paper PMC5540273 (PLoS ONE, 2017).
# Assays:
# Details in all cases: concentration: 1 μM, replicates: in singlicate; n = 1
# TTK = system: TTK
# TXK = system: TXK
# [1] = system: TYK2(JH1domain-catalytic)
# [2] = system: TYK2(JH2domain-pseudokinase)
# TYRO3 = system: TYRO3
# ULK1 = system: ULK1
# ULK2 = system: ULK2
# ULK3 = system: ULK3
# VEGFR2 = system: T1, VEGFR2
# T1 construct: gene KDR
# VPS34 = system: T2, VPS34
# T2 construct: gene PIK3C3
# VRK2 = system: VRK2
# WEE1 = system: WEE1
# WEE2 = system: WEE2
# WNK1 = system: WNK1
# WNK2 = system: WNK2
# WNK3 = system: WNK3
# WNK4 = system: WNK4
# YANK1 = system: T3, YANK1
# T3 construct: gene STK32A
# YANK2 = system: T4, YANK2
# T4 construct: gene STK32B
# YANK3 = system: T5, YANK3
# T5 construct: gene STK32C
# 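Note: KINOMEscan kinase panel screen.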
Structure (SMILES),%Inh (TTK) [%],%Inh (TXK) [%],%Inh [1] [%],%Inh [2] [%],%Inh (TYRO3) [%],%Inh (ULK1) [%],%Inh (ULK2) [%],%Inh (ULK3) [%],%Inh (VEGFR2) [%],%Inh (VPS34) [%],%Inh (VRK2) [%],%Inh (WEE1) [%],%Inh (WEE2) [%],%Inh (WNK1) [%],%Inh (WNK2) [%],%Inh (WNK3) [%],%Inh (WNK4) [%],%Inh (YANK1) [%],%Inh (YANK2) [%],%Inh (YANK3) [%]
CS(=O)(=O)c1ccc(-c2nc3n(c2-c2ccncc2)CCC3)cc1 [SKF-105942],0,0,0,0,0,19,0,11,0,0,12,0,10,0,0,0,29,0,0,100
Cc1csc(-c2nc(Nc3ccncc3)c3ccccc3n2)n1 [GW869640],35,0,100,83,0,33,23,50,36,33,20,1,12,37,0,33,13,2,3,43
COc1cc2ncnc(Nc3ccc4nc(-c5ccccc5)[nH]c4c3)c2cc1OC.Cl [GW282450],30,0,9,10,0,1,0,2,27,7,0,0,0,10,16,6,0,2,0,9
Cc1cc(-c2ccc3c(c2)CC[C@@H](N[C@@H](C)c2ccccc2)C3)cnc1N.Cl [GW412617],0,16,24,6,17,19,8,16,1,68,0,18,11,0,0,7,0,2,4,33
O=C(Nc1ccccc1)Nc1cccc(Oc2ccc3nccn3n2)c1,0,0,14,1,11,0,0,0,,0,0,0,41,0,0,0,17,0,29,0
COc1cccc(-c2cc(-c3c[nH]nc3-c3ccccn3)ccn2)c1 [GW680338],23,0,12,9,0,0,0,7,0,0,24,19,4,0,17,26,25,2,0,0
CC(C)(C)c1ccc(C(=O)Nc2cn3cc(-c4cccnc4)ccc3n2)cc1,9,18,0,19,11,0,14,33,0,12,0,0,0,0,36,0,26,3,0,20
Cn1cncc1-c1ccc2ncnc(Nc3ccc(OCc4ccccc4)cc3)c2c1 [GW320571],19,34,29,0,3,25,0,14,0,23,0,16,14,1,15,3,0,94.2,16,7
CCCc1ccc(S(=O)(=O)NC2CCN(c3ccnc(Nc4ccc(F)cc4)n3)C2)cc1 (centres unmarked) [GSK1379715],0,73,26,30,0,16,0,4,0,0,7,6,0,17,0,20,4,18,0,100
Cl.O=C(Nc1cccc(-c2nn3ncccc3c2-c2ccnc(Nc3cccnc3)n2)c1)c1c(F)cccc1F [GSK312879],0,1,12,19,0,34,0,5,0,0,10,0,0,13,7,10,0,7,10,32
O=c1cc(N2CCOCC2)nc2n(Cc3cccc(Cl)c3Cl)ccn12 [GSK2286295],0,19,4,0,0,12,0,0,0,97,0,3,0,0,0,0,0,16,2,0
Cc1cccc(-c2nc(Nc3cccc(C(N)=O)c3)c3ccccc3n2)n1 [GW876019],0,0,19,25,9,0,0,0,0,4,0,5,9,0,0,0,0,0,0,0
Cn1ccc2ncnc(Oc3ccc(Nc4nc5ccccc5[nH]4)cc3)c21,2,0,0,0,0,0,0,0,0,0,0,0,19,0,0,0,0,0,0,2
O=C1NC(=O)C(N2CCc3ccccc32)=C1c1ccccc1Cl [SB-373598],65,28,0,0,0,61,6,39,2,16,0,6,9,0,2,22,75,13,16,20
Cc1ccc(NC(=O)Nc2cccc(Cl)c2)cc1-c1ccc(C(=O)Nc2ccncc2)cc1 [GSK1398468],0,0,0,26,0,11,0,5,16,0,0,2,21,7,0,18,24,10,0,0
